From PubChem
CCHF vOTU inh: CCHFV vOTU protease inhibition; Pep-AMC fluorescence; inhibition, % at 11.5 µM; 370,000 compounds, 0.55% hits; AID 651958; in the data active = inhibition above about 30%
GDH-TPI counter-1: inhibits GDH-TPI coupling enzymes, artifact for Mtb FBA screen. GDH-TPI coupled enzyme counterscreen, NADH absorbance. 360,000 compounds, 1.2% hits. inhibition, % at 4.8 µM. AID 588335; in the data active = inhibition above about 30%
RecA intein inh: inhibitors of M. tuberculosis RecA intein splicing; P9WHJ3; cell-free RecA intein splicing, fluorescence; inhibition, % (test concentration not listed); 290,000 compounds, 0.75% hits; in the data active = inhibition above about 30%
FBA Mtb inh: inhibitors of M. tuberculosis fructose-bisphosphate aldolase; P9WQA3; inhibition, % at 1 µM; 360,000 compounds, 2.3% hits; purified M. tuberculosis FBA, fluorescence read-out
Target sequence (P9WQA3 whole entry, looked up): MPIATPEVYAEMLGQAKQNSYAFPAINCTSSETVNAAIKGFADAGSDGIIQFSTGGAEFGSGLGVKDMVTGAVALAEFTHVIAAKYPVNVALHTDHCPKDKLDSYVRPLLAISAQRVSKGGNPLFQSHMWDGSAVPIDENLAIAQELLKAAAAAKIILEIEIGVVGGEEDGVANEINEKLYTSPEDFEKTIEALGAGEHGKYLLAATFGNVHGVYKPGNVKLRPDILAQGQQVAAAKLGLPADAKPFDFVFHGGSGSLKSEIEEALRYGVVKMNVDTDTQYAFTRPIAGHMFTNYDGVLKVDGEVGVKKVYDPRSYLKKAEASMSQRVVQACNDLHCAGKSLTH
Mtb FBA confirm: confirmation of M. tuberculosis fructose-bisphosphate aldolase inhibitors | 5,600 compounds, 78% hits | shares compounds with FBA Mtb inh | inhibition, % at 1 µM | purified M. tuberculosis FBA, fluorescence read-out
GDH-TPI counter-2: inhibits GDH-TPI coupling enzymes, flagging Mtb FBA hits | inhibition, % at 1 µM | AID 652141 | 5,600 compounds, 81% hits | GDH-TPI coupled enzyme counterscreen, fluorescence | shares compounds with FBA Mtb inh; in the data active = inhibition above about 10%
Each line names hits and unclear results; the compound was inactive in the other large screens (follow-up assays come after a bar, where shown). Sampled rows, rich in hits. Any-hit rate of the full collection: about 4.2%. Cut-off read from the data, not from the text of the source, unless noted: active = inhibition above about 27%; inactive = the rest.

COC(=O)c1ccc(NC(=S)NC2CC3CCC2C3)cc1 (stereo not given)	FBA Mtb inh 37 | Mtb FBA confirm 86 | GDH-TPI counter-2 64
O=C1c2ccccc2NC(c2ccc(-c3cccs3)o2)N1O (stereo not given)	FBA Mtb inh 96.9 (no result: RecA intein inh) | Mtb FBA confirm 78.8 | GDH-TPI counter-2 72.7
CCOc1ccc2[nH]c3c(NCCCOC)ncnc3c2c1	FBA Mtb inh 110 | Mtb FBA confirm active | GDH-TPI counter-2 active
CC(C)(CNC(=O)c1cccs1)N1CCOCC1	none (no result: RecA intein inh)
Cc1oncc1C(=O)Nc1ccc2ccccc2c1	none
Cn1c(CN2CCOCC2)nnc1SCC(=O)Nc1cc(Cl)ccc1Cl	FBA Mtb inh 27 (no result: RecA intein inh) | Mtb FBA confirm inactive | GDH-TPI counter-2 inactive
C=CCN(C(=O)COc1ccccc1)c1nnc(-c2ccncc2)s1	FBA Mtb inh 41 | Mtb FBA confirm 95 | GDH-TPI counter-2 70
COc1ccc(-c2csc(N3CCC(c4ccccc4)C3)n2)cc1 (stereo not given)	FBA Mtb inh 45 | Mtb FBA confirm 133 | GDH-TPI counter-2 91
CCOC(=O)COc1ccc2c3c(c(=O)oc2c1)CCCC3	FBA Mtb inh 32.2 | Mtb FBA confirm active | GDH-TPI counter-2 181.6
CCc1ccccc1Nc1ccc(C(=O)O)cc1N	none
CCOC(=O)Cc1c(C)c2ccc(N(CC)CC)cc2oc1=O	FBA Mtb inh 93 (no result: RecA intein inh) | Mtb FBA confirm 58 | GDH-TPI counter-2 51
CC(COc1ccc(C#N)c(F)c1)CN1CCC(C(O)(c2ccccc2)c2ccccc2)CC1 (stereo not given)	none (no result: GDH-TPI counter-1, RecA intein inh, FBA Mtb inh)
C=CCNC(=O)/C(C#N)=C\c1cc(Cl)c(O)c(OCC)c1	none
O=C(c1ccccc1)n1ccc(-c2cnc(-c3ccccc3)s2)n1	FBA Mtb inh 95 | Mtb FBA confirm 73 | GDH-TPI counter-2 58
CCOc1ccc(NC(=O)COC(=O)CCN2C(=O)C3CC=CCC3C2=O)cc1OCC (stereo not given)	none (no result: RecA intein inh)
Cc1cc2oc(=O)cc(CN(C)Cc3ccccc3)c2cc1C	none (no result: GDH-TPI counter-1, RecA intein inh)
O=C(Nc1cccnc1)c1cc2c(s1)-c1ccccc1OC2	GDH-TPI counter-1 37.1, FBA Mtb inh 73.4 | Mtb FBA confirm 70.7 | GDH-TPI counter-2 53.6
CC(C(=O)Nc1ccc(Br)cc1)N(C)CC(=O)NCc1ccco1 (stereo not given)	none (no result: RecA intein inh)
OC[C@@H]1[C@@H](c2ccc(Cl)cc2)C(c2ccc(F)cc2)=NN1c1ccccc1	FBA Mtb inh 60 (no result: RecA intein inh) | Mtb FBA confirm 150 | GDH-TPI counter-2 98
O=C1NC[C@H](CCCCN2CCN(CCc3ccc(O)cc3)C(=O)C2=O)N(CCC2CCCCC2)C1=O	none (no result: GDH-TPI counter-1, RecA intein inh, FBA Mtb inh)
COc1ccc(C)cc1S(=O)(=O)N1CCN(C/C=C/c2ccccc2)CC1	none (no result: RecA intein inh)
CCCc1c(C(=O)N/N=C/c2c[nH]c3ccccc23)nnn1-c1nonc1N	none (no result: RecA intein inh)
O=C(c1cc2c(s1)CCCC2)N1CCN(c2ccccc2)CC1	FBA Mtb inh 34 | Mtb FBA confirm 84 | GDH-TPI counter-2 67
Oc1c(Cl)cc(Cl)cc1/C=N/NC(=S)NC1CC2C=CC1C2 (stereo not given)	FBA Mtb inh 35.1 | Mtb FBA confirm 58.6 | GDH-TPI counter-2 57.0
CC(C)Sc1nc(N)c2c3c(sc2n1)CN(C)CC3	none
CCOc1ccc(N=c2oc3cc(O)ccc3cc2C(=O)NCC2CCCO2)cc1 (stereo not given)	FBA Mtb inh 56 | Mtb FBA confirm 39 | GDH-TPI counter-2 36
CCN(CC)C(=O)COc1ccc2c3c(c(=O)oc2c1)CCCC3	FBA Mtb inh 50.4 | Mtb FBA confirm 40.0 | GDH-TPI counter-2 40.9
Cc1nn(CCc2nn[nH]n2)c2nc(-c3ccccc3)cc(C(F)(F)F)c12	FBA Mtb inh 40 | Mtb FBA confirm active | GDH-TPI counter-2 164
C(=N\Nc1nc2ccccc2[nH]1)/c1c[nH]c2ccccc12	none
CN(CC(=O)NCC1CCCO1)S(=O)(=O)c1ccc2ccccc2c1 (stereo not given)	none (no result: RecA intein inh)
NC(=O)c1ccsc1NC(=O)COC(=O)c1ccccc1NCc1ccco1	FBA Mtb inh 59 | Mtb FBA confirm 50 | GDH-TPI counter-2 32
COCc1c(Br)c(C)[nH]c(=O)c1C#N	FBA Mtb inh 32 | Mtb FBA confirm 71 | GDH-TPI counter-2 50
Nc1[nH]c2cc(Cl)ccc2c1C(=O)N1CCOCC1	none (no result: GDH-TPI counter-1, RecA intein inh, FBA Mtb inh)
CCn1c(=O)n(CC)c2cc(N3CCCC3)c(NC(=O)c3ccccc3F)cc21	none
NC(=S)N=Nc1c(O)[nH]c2ccccc12	none
CCOC(=O)c1sc2nc(N3CCOCC3)c3c(c2c1N)CC(C)(C)N(C)C3	FBA Mtb inh 59 | Mtb FBA confirm inactive | GDH-TPI counter-2 inactive
CCN(CC)CCNC(=O)c1cc(-c2ccco2)nc2ccccc12	FBA Mtb inh 82 | Mtb FBA confirm 152 | GDH-TPI counter-2 129
COc1ccc(C(=O)c2coc3c2C(=O)C(=O)c2ccccc2-3)cc1	none (no result: RecA intein inh)
COc1ccc(-c2nc3ccc(C)cn3c2NCc2ccc3c(c2)OCO3)cc1	none
O=C(Cc1nc2ccccc2[nH]1)c1ccc(Cl)cc1	none (no result: RecA intein inh)
O=C(N/N=C/c1ccc([N+](=O)[O-])o1)C(=O)Nc1ccc(C(=O)O)cc1	none
Cc1c(C)c2ccc(OCC(=O)N3CCC(C(=O)O)CC3)cc2oc1=O	FBA Mtb inh 102.6 | Mtb FBA confirm inactive | GDH-TPI counter-2 inactive
COc1ccc(-c2oc3ccccc3c(=O)c2OCC(=O)O)cc1	GDH-TPI counter-1 35, FBA Mtb inh 98 | Mtb FBA confirm active | GDH-TPI counter-2 163
CCN1C(=O)[C@H]2[C@@H](c3ccc(-c4ccc(OC)cc4)c(OC)c3)N[C@@](C)(C(=O)OC)[C@H]2C1=O	FBA Mtb inh 35 | Mtb FBA confirm 39 | GDH-TPI counter-2 43
OC(c1ccccc1)(c1ccccc1)C1CCN(CCCOc2cccc(F)c2)CC1	none (no result: GDH-TPI counter-1, RecA intein inh, FBA Mtb inh)
O=C(Nc1c(-c2ccccc2)[nH][nH]c1=O)c1cccs1	none (no result: GDH-TPI counter-1, RecA intein inh, FBA Mtb inh)
Cc1ccc2ccc(C#N)cc2c1O	FBA Mtb inh 36 (no result: RecA intein inh) | Mtb FBA confirm active | GDH-TPI counter-2 active
COC(=O)C1=C(C)N(Cc2ccc(C(F)(F)F)cc2)C(=NCc2cccc(C(F)(F)F)c2)NC1c1ccccc1C(F)(F)F (stereo not given)	none (no result: GDH-TPI counter-1, RecA intein inh, FBA Mtb inh)
COc1cccc2c(=O)c3ccoc3n(C)c12	FBA Mtb inh 40 | Mtb FBA confirm 75 | GDH-TPI counter-2 57
COc1ccc(C(=O)CCN2CCN(c3ccc(OC)cc3)CC2)cc1	none
CCc1c(C)c2ccc(OCC(N)=O)cc2oc1=O	FBA Mtb inh 87.5 (no result: RecA intein inh) | Mtb FBA confirm inactive | GDH-TPI counter-2 inactive
Cc1ccc(S(=O)(=O)N2CCOC2CNC(=O)C(=O)NCc2ccc(Cl)cc2)cc1 (stereo not given)	none
Cc1nccn1CCOc1ccccc1Cl	none
Cc1cccc(NC(=O)COC(=O)CN2C(=O)c3ccccc3C2=O)c1C	none (no result: RecA intein inh)
